Experimental data: PubChem BioAssay (NCATS)
Unmarked numbers belong to inactive results. Results filed as inconclusive are left out. A call without a number means that no potency is given here. The source made the active and inactive calls. Unless noted, the call rests on the fitted dose curve; in most records, active means well fitted curve in the direction sought with a large enough effect; inconclusive means small, poorly fitted or top-dose-only effect, or another doubt; inactive means no such curve, though single readings can be large; an effect the other way counts as inactive or inconclusive.

Assays:
[1] = target: Cytochrome P450 2C19 (Homo sapiens) (UniProt P33261); test: qHTS Assay for Inhibitors and Substrates of Cytochrome P450 2C19 (AID 899); further: nearly all actives have a fitted effect of over 60% in size; further: potency means the concentration at half of the fitted maximal effect
Chain of Cytochrome P450 2C19 (Homo sapiens) (P33261 whole entry, looked up): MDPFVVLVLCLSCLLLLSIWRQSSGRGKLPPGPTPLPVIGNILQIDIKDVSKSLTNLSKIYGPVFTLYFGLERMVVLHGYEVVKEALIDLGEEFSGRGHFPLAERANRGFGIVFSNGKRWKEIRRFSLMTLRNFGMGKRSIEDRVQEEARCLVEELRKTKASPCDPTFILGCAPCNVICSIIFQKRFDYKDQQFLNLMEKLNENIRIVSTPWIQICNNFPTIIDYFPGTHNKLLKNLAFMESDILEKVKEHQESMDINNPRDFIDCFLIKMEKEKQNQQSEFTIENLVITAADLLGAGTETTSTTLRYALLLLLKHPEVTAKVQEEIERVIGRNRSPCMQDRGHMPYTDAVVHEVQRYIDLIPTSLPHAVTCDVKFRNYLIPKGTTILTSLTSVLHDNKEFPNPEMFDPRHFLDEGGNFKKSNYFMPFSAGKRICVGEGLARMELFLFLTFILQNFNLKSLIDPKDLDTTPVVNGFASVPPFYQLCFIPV
Procedure, shortened: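 Luminescent read-out of luciferin formed from Luciferin-H EGE (10uM, equal to KM). Enzyme 5nM in 50mM KPO4; compound added, 10 min at 37C, then NADPH regenerating system for 60 min at 37C. Full inhibition defined by 57uM ketoconazole.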

[2] = qHTS Assay for Identification of Small Molecule Agonists for Thrombopoietin (TPO) Signaling Pathway (AID 917)
Procedure, shortened: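 Luciferase reporter (Glycoprotein IIb promoter) in IL-3-deprived Ba/F3 cells carrying human TPO receptor; compounds co-added with 26 pM TPO, incubated 24 h, 37 C. Steadylite luminescence measured after 10 min.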

[3] = target: Muscarinic acetylcholine receptor M1 (Rattus norvegicus) (UniProt P08482); test: qHTS Assay for Antagonists of Acetylcholine Muscarinic M1 Receptor: Kinetic Measurement of Intracellular Calcium Response (AID 943);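 further: Fluo-4 calcium signal as peak divided by basal fluorescence over 4 min; series mostly up to about 35 µM; nearly all actives have a fitted effect of over 75% in size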
Chain of Muscarinic acetylcholine receptor M1 (Rattus norvegicus) (P08482 whole entry, looked up): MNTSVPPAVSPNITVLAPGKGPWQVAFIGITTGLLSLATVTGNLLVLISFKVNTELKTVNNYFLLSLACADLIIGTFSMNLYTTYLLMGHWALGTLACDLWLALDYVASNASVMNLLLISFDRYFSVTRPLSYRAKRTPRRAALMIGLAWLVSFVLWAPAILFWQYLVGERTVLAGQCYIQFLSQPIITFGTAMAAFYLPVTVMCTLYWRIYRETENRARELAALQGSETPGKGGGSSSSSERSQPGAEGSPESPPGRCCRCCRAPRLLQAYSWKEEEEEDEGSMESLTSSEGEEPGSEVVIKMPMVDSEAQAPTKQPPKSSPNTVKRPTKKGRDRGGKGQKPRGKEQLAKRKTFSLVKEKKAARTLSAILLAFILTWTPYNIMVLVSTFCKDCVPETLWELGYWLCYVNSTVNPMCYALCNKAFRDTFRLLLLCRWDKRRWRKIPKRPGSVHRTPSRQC
Procedure, shortened: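 Antagonism measured as reduction of carbachol-evoked (EC80, 100 nM final) calcium flux in rat M1-CHO cells after 10 min compound exposure. Fluo-4 signal read kinetically; ratio of maximal to basal fluorescence.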

[4] = target: Muscarinic acetylcholine receptor M1 (Rattus norvegicus) (UniProt P08482); test: qHTS Assay for Antagonists of Acetylcholine Muscarinic M1 Receptor: Measurement of IP-One Response (AID 944); further: nearly all actives have a fitted effect of over 75% in size
Procedure, shortened: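 IP1 accumulation measured via TR-FRET between d2-IP1 and Eu-cryptate anti-IP1 antibody after carbachol (200 nM, EC80) stimulation for 30 min; rat M1-transfected CHO cells received compound 10 min before agonist.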

[5] = target: Pyruvate kinase (Leishmania mexicana) (UniProt Q27686); test: qHTS Validation Assay for Inhibitors of Leishmania Mexicana Pyruvate Kinase (AID 945)
Chain of Pyruvate kinase (Leishmania mexicana) (Q27686 2-499 E452W): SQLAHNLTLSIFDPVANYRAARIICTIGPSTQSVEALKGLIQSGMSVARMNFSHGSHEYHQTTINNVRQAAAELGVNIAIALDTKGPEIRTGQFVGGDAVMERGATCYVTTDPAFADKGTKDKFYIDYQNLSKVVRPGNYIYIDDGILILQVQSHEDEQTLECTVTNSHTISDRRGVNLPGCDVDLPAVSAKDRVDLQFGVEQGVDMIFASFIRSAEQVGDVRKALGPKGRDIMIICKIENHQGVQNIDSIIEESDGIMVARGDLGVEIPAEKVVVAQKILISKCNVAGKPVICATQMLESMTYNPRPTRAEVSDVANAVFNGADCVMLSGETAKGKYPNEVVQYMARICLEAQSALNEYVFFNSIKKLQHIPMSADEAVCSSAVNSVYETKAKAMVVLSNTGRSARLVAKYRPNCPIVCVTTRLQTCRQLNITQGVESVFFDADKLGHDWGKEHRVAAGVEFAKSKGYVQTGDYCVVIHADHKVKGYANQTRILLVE
Procedure, shortened: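 qHTS eight-point titrations against 0.2 nM LmPYK (E451W) in imidazole buffer pH 7.2 with 0.5 mM PEP, 0.1 mM ADP; 1 h, room temperature. Readout: PKLight luminescence, normalized to neutral DMSO wells.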

[6] = target: Pyruvate kinase PKM (Homo sapiens) (UniProt P14618); test: qHTS Assay for Activators of Human Muscle Pyruvate Kinase (AID 954; active means well fitted curve in the direction sought with a large enough effect, not every such curve was filed as active)
Chain of Pyruvate kinase PKM (Homo sapiens) (P14618 whole entry, looked up): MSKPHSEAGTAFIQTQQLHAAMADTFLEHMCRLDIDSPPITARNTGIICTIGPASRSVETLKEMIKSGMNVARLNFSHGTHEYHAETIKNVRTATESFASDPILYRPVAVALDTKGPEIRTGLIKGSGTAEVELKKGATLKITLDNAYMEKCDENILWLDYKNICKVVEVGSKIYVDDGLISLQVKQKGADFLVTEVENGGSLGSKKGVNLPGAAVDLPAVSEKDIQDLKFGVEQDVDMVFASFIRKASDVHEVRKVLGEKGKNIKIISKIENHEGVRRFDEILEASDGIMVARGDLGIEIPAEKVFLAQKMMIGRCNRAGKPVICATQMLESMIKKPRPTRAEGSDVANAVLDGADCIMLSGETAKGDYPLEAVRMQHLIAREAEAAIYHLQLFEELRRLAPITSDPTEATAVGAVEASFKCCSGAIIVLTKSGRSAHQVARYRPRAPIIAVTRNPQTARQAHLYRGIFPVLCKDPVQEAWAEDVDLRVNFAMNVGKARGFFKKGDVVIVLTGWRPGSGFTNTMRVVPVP
Procedure, shortened: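 PKM2, human, >95% pure, 0.1 nM; PEP 0.5 mM (Km), ADP 0.1 mM; 50 mM imidazole pH 7.2, 50 mM KCl, 0.01% Tween 20, 0.05% BSA; 1 h RT; luciferase luminescence readout.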

[7] = Confirmation and Secondary Assay for Modulators of Hemoglobin Beta Chain Splicing at IVS2 654 locus (AID 910);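 further: HeLa cells stably carrying EGFP split by mutant beta-globin IVS2-654 intron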;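 further: potency means the concentration at half of the fitted maximal effect; potency of activators that raise GFP signal by restoring correct splicing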
Procedure, shortened: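 HeLa cells stably expressing EGFP interrupted by β-globin IVS2-654 intron, seeded overnight in Opti-MEM/2% FCS, then treated 2 days at 37 °C. Restored splicing read as total peak GFP intensity per well by laser scanning cytometry (488 nm excitation, 500–520 nm emission); 500 nM antisense PNA as control.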

[8] = Confirmation and Secondary Assay for Modulators of Hemoglobin Beta Chain Splicing at IVS2 705 locus (AID 930);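 further: HeLa cells stably expressing the EGFP-705 splicing reporter; GFP fluorescence per well restored by corrected splicing of the IVS2-705 intron in EGFP; series mostly up to about 46 µM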
Procedure, shortened: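 First, HeLa EGFP-705 cells are seeded at 500/well in Optimem with 2% FCS and left overnight. Next, compound or DMSO is added for 2 days. Finally wells are laser-scanned and total peak GFP intensity scored.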

[9] = qHTS Assay for Identification of Small Molecule Agonists for Hypoxia Response Element Signaling Pathway (AID 914; active means well fitted activation curve with a large enough effect in the signal ratio, with a control signal flat, not every such curve was filed as active; the % refers to the signal ratio; further: potency means the concentration at half of the fitted maximal effect); conditions: ME-180 (cervical carcinoma) HRE-bla reporter, beta-lactamase ratio, CoCl2, 17 h; activation: active compounds read high
Procedure, shortened: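 Positive modulation of EC50 CoCl2-induced hypoxia response element signaling is measured in ME-180 cells with a beta-lactamase reporter. Compounds are titrated, incubation runs 17 hours, and %Activity derives from the blue/green ratio.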

With `O=c1cc(-c2ccccc2)[nH]c2nc(Cl)ccc12` the Potency [1] was “inactive”, the Potency [2] was “inactive” and the Potency [3] was “inactive”. For the same compound, the Potency [4] was “inactive”, the Potency [5] was “inactive” and the outcome [6] was “inactive”.
For `O=C(O)c1cc2cc(F)ccc2[nH]1`, the Potency [1] was “inactive”, the Potency [7] was “inactive” and the Potency [2] was “inactive”. For the same compound, the outcome [8] was “inactive”, the Potency [3] was “inactive” and the Potency [4] was “inactive”. The Potency [5] was “inactive” and the outcome [6] was “inactive”.
With `NCCCCN` the Potency [7] was “inactive”, the Potency [2] was “inactive” and the outcome [8] was “inactive”. For the same compound, the Potency [3] was “inactive”, the Potency [4] was “inactive” and the Potency [5] was “inactive”. The outcome [6] was “inactive”.
For `O=C(O)/C=C/c1ccc(O)c(O)c1`, the Potency [7] was “inactive”, the Potency [2] was “inactive” and the outcome [8] was “inactive”. For the same compound, the Potency [3] was “inactive”, the Potency [4] was “inactive” and the Potency [5] was “inactive”. The outcome [6] was “inactive”.
For `N=C(N)SCCN`, the Potency [1] was “inactive”, the Potency [7] was “inactive” and the Potency [2] was “inactive”. The outcome [8] was “inactive”, the Potency [4] was “inactive” and the Potency [5] was “inactive”. The outcome [6] was “inactive”.
With `Cn1ccnc1` the Potency [1] was “inactive”, the Potency [2] was “inactive” and the Potency [3] was “inactive”. For the same compound, the Potency [4] was “inactive”, the Potency [5] was “inactive” and the outcome [6] was “inactive”.
With `O=c1[nH]c(=O)c2nc3ccccc3nc2[nH]1` the Potency [1] was “inactive”, the Potency [2] was “inactive” and the Potency [3] was “inactive”. The Potency [4] was “inactive”, the Potency [5] was “inactive” and the outcome [6] was “inactive”.
For `CCCc1c(-c2ccc(O)cc2)nn(-c2ccc(O)cc2)c1-c1ccc(O)cc1`, the Potency [1] was 10 µM (active), the Potency [3] was “inactive” and the Potency [5] was “inactive”. For the same compound, the outcome [6] was “inactive”.
With `Nc1nc2ccc(Cl)cc2c2nc(-c3ccco3)nn12` the Potency [1] was “inactive”, the Potency [3] was “inactive” and the Potency [4] was “inactive”. The Potency [5] was “inactive” and the outcome [6] was “inactive”.
With `O=[N+]([O-])c1cccc2c(Br)[nH]nc12` the Potency [7] was “inactive”, the Potency [2] was “inactive” and the outcome [8] was “inactive”. For the same compound, the Potency [5] was “inactive” and the outcome [6] was “inactive”.
In the case of `OC[C@H]1O[C@@H](n2cnc3cncnc32)[C@H](O)[C@@H]1O`, the Potency [7] is reported as 1.26 µM (active) and the outcome [8] is reported as “inactive”.
For `CCCn1c(=O)c2c(ncn2C)n(CCC)c1=O`, the activation [9] was 3.52%, the Potency [2] was “inactive” and the Potency [3] was “inactive”. The Potency [5] was “inactive” and the outcome [6] was “inactive”.
In the case of `CC(N)=O`, the Potency [2] is reported as “inactive”, the Potency [3] is reported as “inactive” and the Potency [4] is reported as “inactive”. The Potency [5] was “inactive” and the outcome [6] was “inactive”.
With `Oc1ccc(Cn2cc[nH]c2=S)cc1` the Potency [2] was “inactive”, the Potency [3] was “inactive” and the Potency [4] was “inactive”. For the same compound, the Potency [5] was “inactive” and the outcome [6] was “inactive”.
In the case of `Nc1ccc(N2C(=O)c3ccccc3C2=O)c(Cl)c1`, the activation [9] is reported as -21.1%, the Potency [2] is reported as “inactive” and the Potency [4] is reported as “inactive”. For the same compound, the Potency [5] was “inactive” and the outcome [6] was “inactive”.
With `C=C(C)C1CC=C(C(=O)O)CC1` (centres undefined) the Potency [7] was “inactive” and the outcome [8] was “inactive”.
With `N[C@@H](CS(=O)O)C(=O)O` the Potency [2] was “inactive”, the Potency [3] was “inactive” and the Potency [4] was “inactive”. The Potency [5] was “inactive” and the outcome [6] was “inactive”.
With `O=c1onc2n1-c1cc(Br)ccc1OC2` the Potency [2] was “inactive”, the Potency [3] was “inactive” and the Potency [4] was “inactive”. The Potency [5] was “inactive” and the outcome [6] was “inactive”.
For `N[C@@H](Cc1ccc(O)c(I)c1)C(=O)O`, the Potency [2] was “inactive”, the Potency [3] was “inactive” and the Potency [4] was “inactive”. The Potency [5] was “inactive” and the outcome [6] was “inactive”.
With `COc1ccc2c(c1)c(CC(=O)O)c(C)n2C(=O)c1ccccc1` the Potency [2] was “inactive”, the Potency [3] was “inactive” and the Potency [4] was “inactive”. The Potency [5] was “inactive” and the outcome [6] was “inactive”.
For `CN1C2CCC1CC(OC(c1ccccc1)c1ccccc1)C2` (centres undefined), the Potency [7] was “inactive” and the outcome [8] was “inactive”.
In the case of `N[C@@H](Cc1c[nH]c2ccccc12)C(=O)O`, the Potency [2] is reported as “inactive”, the Potency [3] is reported as “inactive” and the Potency [4] is reported as “inactive”. For the same compound, the Potency [5] was “inactive” and the outcome [6] was “inactive”.
For `Nc1nc2[nH]c(=O)cnc2c(=O)[nH]1`, the Potency [2] was “inactive”, the Potency [3] was “inactive” and the Potency [4] was “inactive”. The Potency [5] was “inactive” and the outcome [6] was “inactive”.
In the case of `c1ccc(C2CN3CCSC3=N2)cc1` (centres undefined), the Potency [7] is reported as “inactive” and the outcome [8] is reported as “inactive”.
In the case of `NC(N)=[N+]1CCc2ccccc2C1`, the Potency [2] is reported as “inactive”, the Potency [3] is reported as “inactive” and the Potency [5] is reported as “inactive”. The outcome [6] was “inactive”.
With `Cc1cc2c(cc1Cl)N(C(=O)Nc1ccnc3ccccc13)CC2` the Potency [2] was “inactive”, the Potency [3] was “inactive” and the Potency [4] was “inactive”. The Potency [5] was “inactive” and the outcome [6] was “inactive”.
For `CC(C)(CO)Cc1cc(C(C)(C)C)c(O)c(C(C)(C)C)c1`, the Potency [9] was 12.6 µM (active), the Potency [2] was “inactive” and the Potency [3] was “inactive”. For the same compound, the Potency [4] was “inactive”, the Potency [5] was “inactive” and the outcome [6] was “inactive”.
With `COc1ccc2c(c1)c(CC(=O)O)c(C)n2Cc1ccc(Cl)cc1` the Potency [2] was “inactive”, the Potency [3] was “inactive” and the Potency [4] was “inactive”. For the same compound, the Potency [5] was “inactive” and the outcome [6] was “inactive”.
